Records with an inconclusive call do not appear. Active and inactive are the calls of the source. Calls follow the shape of the dose curve; as a rule, active = well fitted curve in the direction sought with a large enough effect; inconclusive = small, poorly fitted or top-dose-only effect, or another doubt; inactive = no such curve, though single readings can be large; an effect the other way counts as inactive or inconclusive.
Tests used:
[1] = Cellular Toxicity (caspase-3) Hek293 (AID 664); conditions: HEK293 caspase-3 activation, DMSO = 0%, 100 µM tamoxifen = 100%; series mostly up to 92.2 µM;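 also: cells exposed to compound for 16 h at 37 °C before readout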
Procedure, shortened: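 Cells plated, 5 hr at 37 °C; compounds added; 16 hr at 37 °C; Caspase-Glo 3/7 reagent, 20 min RT; luminescence read. Activation expressed relative to DMSO and 100 uM tamoxifen, AC50 by Hill model.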

[2] = Cellular Toxicity (caspase-3) N2a (AID 665); conditions: N2a cells, luminescence, normalized: DMSO 0%, 10 µM staurosporine 100%; series mostly up to 92.2 µM;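 also: compound exposure lasted 16 h at 37 °C before readout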
Procedure, shortened: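 N2a cells, 1500/well, 5 h settle at 37 °C; cpd 16 h, 37 °C; Caspase-Glo 3/7, 1 h RT; luminescence. Norm: DMSO = 0, 10 uM staurosporine = 100%. AC50, Hill fit.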

[3] = Cellular Toxicity (caspase-3) NIH 3T3 (AID 666); conditions: NIH 3T3 caspase-3 activation, apoptosis/toxicity, 0% DMSO, 100% is 100 µM tamoxifen; series mostly up to 92.2 µM
Procedure, shortened: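 Luminescence from aminoluciferin released by caspase-3/7 cleavage of a peptide substrate served as read-out. Mouse fibroblast NIH 3T3 cells were exposed to compounds over a concentration range for 16 hours, and AC50 values came from standard Hill modelling.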

[4] = Cellular Toxicity (caspase-3) Renal Proximal Tubule (AID 667); conditions: renal proximal tubule cells, primary cells freshly taken from rat, solvent-only wells 0%, staurosporine 100%; series mostly up to 91.7 µM;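 also: cells exposed to compound for 16 hours at 37 °C before detection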
Procedure, shortened: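 Caspase-Glo 3/7 read-out, rat primary kidney proximal tubule cells. Compound exposure 16 h, 37 °C; detection after 1 h at RT. Activity scaled to DMSO and 10 uM staurosporine.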

[5] = MultiTox-Fluor Cytotoxicity Assay - LYMP1-001 - Dead Cells (AID 946); conditions: LYMP1-001 lymphoblastoid cells, dead-cell protease fluorescence; series mostly up to 92.2 µM
Procedure, shortened: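 LYMP1-001 lymphoblastoid cells (2500/well) treated 16 h at 37 C. Dead-cell protease cleavage of bis-AAF-R110 read at Ex/Em 485/520. Normalized to DMSO and 15 uM tetraoctylammonium bromide; AC50 from Hill fits.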

[6] = MultiTox-Fluor Cytotoxicity Assay - LYMP1-001 - Live Cells (AID 947); conditions: LYMP1-001 lymphoblastoid cells, live-cell protease fluorescence viability; series mostly up to 92.2 µM
[7] = Cell Viability - LYMP1-002 - Assay at 16 hr (AID 948); conditions: LYMP1-002 lymphoblastoid cell viability; series mostly up to 92.2 µM
Procedure, shortened: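 In this qHTS, lymphoblastoid LYMP1-002 cells (human) receive compounds for 16 hr at 37 C. Viability is taken from CellTiter-Glo ATP luminescence, and AC50 derives from standard Hill fits.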

[8] = MultiTox-Fluor Cytotoxicity Assay - LYMP1-002 - Live Cells (AID 955); conditions: LYMP1-002 lymphoblastoid live-cell protease fluorescence viability; series mostly up to 46.1 µM
Procedure, shortened: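 Read-out is live-cell protease activity (cell-permeant GF-AFC substrate, fluorescence Ex/Em=405/510), where a decrease indicates acute toxicity. Human lymphoblastoid cells were treated 16 hours at 37 C in a concentration series, and AC50 values came from standard Hill modelling.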

[9] = MultiTox-Fluor Cytotoxicity Assay - LYMP1-002 - Dead Cells (AID 960); conditions: LYMP1-002 lymphoblastoid cells, dead-cell protease fluorescence; series mostly up to 46.1 µM; also: nearly all actives have a fitted effect of over 60% in size
Procedure, shortened: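 LYMP1-002 cells 2500/well; 5 hr 37 C pre-incubation; compound 16 hr 37 C; MultiTox-Fluor reagent 60 min RT; dead-cell fluor Ex/Em 485/520. Norm. to DMSO (0%) vs 15 uM tetraoctylammonium bromide (100%); Hill AC50.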

[10] = MultiTox-Fluor Cytotoxicity Assay - LYMP1-003 - Dead Cells (AID 961); conditions: LYMP1-003 lymphoblastoid cells, dead-cell protease fluorescence; series mostly up to 92.2 µM; also: nearly all actives have a fitted effect of over 70% in size
Procedure, shortened: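 LYMP1-003 human lymphoblastoid cells (2500/well) exposed to compound 16 h at 37 C in complete medium; dead-cell protease read with bis-AAF-R110 fluorescence (Ex/Em 485/520) after 60 min at room temperature. Normalized to DMSO and 15 uM tetraoctylammonium bromide; AC50 from Hill fit.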

[11] = MultiTox-Fluor Cytotoxicity Assay - LYMP1-003 - Live Cells (AID 962); conditions: LYMP1-003 lymphoblastoid cells, MultiTox-Fluor live-cell protease fluorescence; series mostly up to 92.2 µM;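 also: cytotoxic hits lower the live-cell protease signal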
Procedure, shortened: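 qHTS, 1536-well; 2500 cells/well LYMP1-003; 5 hr 37 C settle; cpd 16 hr 37 C; MultiTox-Fluor reagent 60 min RT; live-cell protease fluor. 405/510; Hill-fit AC50; tetraoctylammonium bromide pos. ctrl.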

[12] = Cell Viability - LYMP1-003 - Assay at 24 hr (AID 963); conditions: LYMP1-003 lymphoblastoid cell viability; series mostly up to 92.2 µM
Procedure, shortened: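 Cells seeded at 2500/well, 5 hr at 37 C; compounds added; 24 hr at 37 C; CellTiter-Glo added, 30 min room temperature; luminescence read. Decrease in ATP taken as cytotoxicity, AC50 from Hill modelling.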

[13] = Cell Viability - LYMP1-003 - Assay at 40 hr (AID 964); conditions: LYMP1-003 lymphoblastoid viability; series mostly up to 92.2 µM; also: nearly all actives have a fitted effect of over 60% in size
Procedure, shortened: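 Cells were seeded at 2500 per well and incubated 5 hr at 37 C. Compounds were added across a concentration series and left 40 hr at 37 C. CellTiter-Glo was added for 30 min at room temperature before luminescence reading.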

[14] = molecular target: Cytochrome P450 2C19 (Homo sapiens) (UniProt P33261); assay: qHTS Assay for Inhibitors and Substrates of Cytochrome P450 2C19 (AID 899); conditions: recombinant CYP2C19, luciferin-H EGE luminescence; also: potency is read from the fitted curve at half-maximal effect; nearly all actives have a fitted effect of over 60% in size
Sequence of Cytochrome P450 2C19 (Homo sapiens) (P33261 whole entry, looked up): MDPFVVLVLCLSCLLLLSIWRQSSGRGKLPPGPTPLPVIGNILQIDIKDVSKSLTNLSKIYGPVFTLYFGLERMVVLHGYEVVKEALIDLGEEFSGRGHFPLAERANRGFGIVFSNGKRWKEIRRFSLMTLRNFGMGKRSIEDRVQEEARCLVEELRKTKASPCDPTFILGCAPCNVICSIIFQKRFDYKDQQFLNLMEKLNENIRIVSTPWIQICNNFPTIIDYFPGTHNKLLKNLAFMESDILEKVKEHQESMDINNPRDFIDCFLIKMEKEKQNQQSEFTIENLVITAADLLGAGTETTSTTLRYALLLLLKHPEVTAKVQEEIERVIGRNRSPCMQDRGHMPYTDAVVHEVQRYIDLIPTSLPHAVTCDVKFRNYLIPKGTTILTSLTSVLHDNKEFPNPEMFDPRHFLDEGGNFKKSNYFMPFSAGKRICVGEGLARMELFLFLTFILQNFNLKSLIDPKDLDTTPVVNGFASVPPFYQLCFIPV
Procedure, shortened: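 Human CYP2C19 (5nM) with Luciferin-H EGE at 10uM (its KM) in 50mM KPO4 was preincubated with compound for 10 min at 37C. NADPH regeneration started a 60 min 37C reaction. Luciferin was read by luminescence, normalized to 57uM ketoconazole.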

Measured: Potency

C[C@@H]1C[C@H]2[C@@H]3CCC4=CC(=O)C=C[C@]4(C)[C@@]3(F)[C@@H](O)C[C@]2(C)[C@@]1(O)C(=O)CO
inactive: [1] | [2] | [3] | [4] | [5] | [6] | [7] | [8] | [9] | [10] | [11] | [12] | [13]

CN(C)CCN(Cc1ccc(Cl)cc1)c1ccccn1
active: [14] 6.31 µM

CN1CCN2c3ncccc3Cc3ccccc3C2C1 (stereo not given)
active: [14] 0.0501 µM
